Compound activity from PubChem.
AID504770: E. coli YBA685 growth inhibition, screen for V. cholerae RctB inhibitors; E. coli YBA685 rctB-dependent plasmid, OD600 growth, 3 h; hits give low values; z-score (test concentration not listed); actives 0.27% (n = 130,000); in the data active means z-score below about -2, passing the limit was not always enough
Ba CapD inh: CapD enzyme inhibition; purified CapD enzyme, fluorescence intensity read-out; hits give low values; z-score (concentration not given with the values); actives 0.23% (n = 140,000); in the data active means z-score mostly below about -2.9, no sharp cut-off; inactive means mostly above about -1.9
The depositor's hits bear a star. An excerpt weighted towards active compounds, which were near 0.36% of everything screened.

For Cc1ccc2oc(=O)n(CC(=O)C(C)(C)C)c2c1 the results were AID504770 -2.1* and Ba CapD inh -0.96.
Screening Cc1c(NC(=O)c2ccc(S(=O)(=O)N3CCCC3)cc2)c(=O)n(-c2ccccc2)n1C returned AID504770 -1 and Ba CapD inh 0.35.
For CC(C)(C)c1cc(CCC#N)cc(C(C)(C)C)c1O the results were AID504770 0.15 and Ba CapD inh 0.14.
Screening O=C1c2ccccc2C(=O)N1Cc1cc(=O)n2ccsc2n1 returned AID504770 -0.45.
`COc1ccc(C=Nc2c(C)n(C)n(-c3ccccc3)c2=O)cc1` gave Ba CapD inh 0.34.
For CCc1c(C)[nH]c(N)nc1=S the results were AID504770 -1.1 and Ba CapD inh -4.4*.
For CCOC(=O)c1ccc(N=C(N)SCc2ccc(Cl)cc2)cc1 the results were AID504770 -0.8 and Ba CapD inh -0.065.
`CCCn1c(SCC(=O)c2ccc3c(c2)OCCO3)nnc1-c1ccco1` gave AID504770 -3.8*.
Screening O=C(O)CCCc1nc(-c2ccc(Cl)cc2)no1 returned Ba CapD inh -0.18.
`Cc1ccc(S(=O)(=O)c2nc(Nc3nccs3)sc2Cl)cc1` gave AID504770 0.3 and Ba CapD inh -5.1*.
Screening Cc1nc2ccc(NC(=O)C(C)(C)C)cc2s1 returned AID504770 1.7 and Ba CapD inh -0.045.
`CC(=O)n1c(=S)[nH]c2ccccc21` gave AID504770 0.1 and Ba CapD inh -5.2*.
`CCN(CC)C(=O)CSc1nc2cccnc2n1C` gave AID504770 -0.35.
Screening Cc1ccc(/C=C2/SC(=O)N(CCC(=O)N3CCN(C)CC3)C2=O)cc1 returned AID504770 -0.25 and Ba CapD inh -0.82.
`COC(=O)C1=C(C)OC(N)=C(C#N)C1c1ccc(C#N)cc1` (configuration not stated) gave Ba CapD inh 0.19.
O=c1cc(CSc2nnnn2-c2ccccc2)nc(Nc2ccc(F)cc2)[nH]1 was read as AID504770 -3.3* and Ba CapD inh -0.34.
`CCn1c(C(=O)NCc2ccc(Cl)cc2)cc2sccc21` gave AID504770 0.55 and Ba CapD inh -0.38.
Screening Clc1ccc(-c2csc(-c3ccno3)n2)s1 returned AID504770 2.5 and Ba CapD inh 8.2.
For Cc1cccc(NC(=O)/C=N/OC(=O)Nc2ccccc2)c1 the results were AID504770 0.55 and Ba CapD inh -0.15.
For CCN(CC)CCCNC(=O)OCC1CCCN(Cc2cc(OC)c(OC)cc2Br)C1 (configuration not stated) the results were Ba CapD inh -0.1.
For CC(=O)N(C(C)=O)c1nc(-c2ccccc2)cn1/N=C/c1ccccc1 the results were Ba CapD inh -7.1*.
Screening [N-]=[N+]=c1c(=O)ccc2c(=O)c3ccccc3c(=O)c1=2 returned AID504770 -6.3* and Ba CapD inh -2.4.
`CCCN1CSC(=S)N(CCC)C1` gave AID504770 -1 and Ba CapD inh -0.44.
O=c1c[n+]([O-])c2ccccc2n1OCc1ccccn1 was read as AID504770 2 and Ba CapD inh 1.5.
N#Cc1cc2c(nc1SCC(=O)N1CCCCC1)CCCC2 was read as AID504770 -0.05 and Ba CapD inh -0.79.
For COc1ccc(/C=C2\SC(=O)N(CCNC(=O)C3CC(=O)N(c4ccc5c(c4)OCCO5)C3)C2=O)cc1OC (configuration not stated) the results were AID504770 0.25.
CN(C)C(=O)CCCc1nc(-c2ccc(Cl)cc2)no1 was read as AID504770 -2.4* and Ba CapD inh -0.96.
Screening O=C1CSC(=S)N1/N=C/c1cccnc1 returned AID504770 -0.4 and Ba CapD inh -4*.
CCc1ccc(-c2ccc(C(=O)N3CCN(c4ccncc4)CC3)cc2)cc1 was read as Ba CapD inh -0.36.
NS(=O)(=O)c1ccc(CNC(=O)OCCc2ccccc2Br)cc1 was read as Ba CapD inh -0.13.
For CCOC(=O)c1c(N2C(=O)CCC2=O)sc2c1CCCC2 the results were AID504770 0.9 and Ba CapD inh 1.7.
`O=C(Nc1ccccc1)Nc1ccc2nnsc2c1` gave AID504770 -1.5 and Ba CapD inh -0.72.
For Cc1cc(NS(=O)(=O)c2ccc(NCN3C(=O)c4ccccc4C3=O)cc2)no1 the results were AID504770 -0.95 and Ba CapD inh -0.69.
For O=C1CC(n2nnnc2-c2ccccc2)C2COC1O2 (configuration not stated) the results were AID504770 -2 and Ba CapD inh -0.55.
O=C1ON=C(c2ccccc2)/C1=C\c1ccc2c(c1)OCO2 was read as AID504770 -0.05 and Ba CapD inh -0.36.
